Consider 14 molecules from PubChem BioAssay (NCI).

The panel holds about 83,000 compounds, 20% with a hit somewhere; the sample as a whole holds those more often.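 Assay: single dose, 48 h. Readout: percent growth (0 = no net growth; negative = cell death). Active: <10.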 A number with no mark means an inactive call. Active and inactive are the calls of the source.

Among the test systems are NCI-H23 lung; NCI-H226 lung; NCI-H322M lung; HOP-62 NSCLC; NCI-H460 lung; HOP-92 NSCLC; NCI-H522 lung; A549/ATCC NSCLC; 786-0 renal; COLO 205 colon.
Common to all, as to assay: NCI-60 one-dose screen, 48 h (100 = growth as untreated, 0 = no growth, -100 = all killed)
Holding throughout (conditions): 10 µM unless noted

In the case of `COc1ccc(S(=O)(=O)NCCNc2nccc(-c3c(-c4ccccc4)nc4sccn34)n2)cc1`, the growth was 37% in the test on NCI-H23 lung; 13.2% with NCI-H226 lung; 45.9% in the test with NCI-H322M lung; 64.4% in the test with HOP-62 NSCLC; 23.6% with NCI-H460 lung; 48.9% in the test on HOP-92 NSCLC. Further, the growth in the test on NCI-H522 lung was 41%; in the test on A549/ATCC NSCLC it was 18.4%; in the test with 786-0 renal, 32%; with COLO 205 colon, 1.41% (active).

As to `Cc1ccc2c(c1)C(=O)C(c1c(-c3[nH]c(=O)c4ccc(C)cc4c3O)c(O)c3ccccc3c1O)=NC2=O`, the growth with NCI-H23 lung is 15.5%; in the test on NCI-H226 lung, -1.84% (active); in the test with NCI-H322M lung it was 38.8%; with HOP-62 NSCLC, 8.69% (active); in the test with NCI-H460 lung, -39.8% (active); with HOP-92 NSCLC, 38.7%. The growth was 7.58% (active) with NCI-H522 lung, 21.8% in the test with A549/ATCC NSCLC, 12.7% in the test on 786-0 renal and 69.9% in the test with COLO 205 colon.

For the molecule `CC1CCc2c(sc(NC(=O)CSc3nnc4ccccn34)c2C(N)=O)C1` (stereo not given), the growth in the test with NCI-H23 lung is 109%; with NCI-H226 lung, 103%; in the test on NCI-H322M lung, 121%; with HOP-62 NSCLC, 110%; in the test with NCI-H460 lung, 106%; with HOP-92 NSCLC it was 97.8%. Also, the growth with NCI-H522 lung is 108%; with A549/ATCC NSCLC, 118%; in the test on 786-0 renal, 115%; in the test on COLO 205 colon, 126%.

`CCCCC[C@@H]1Cc2cc(O)c(C(=O)O)c3c2[C@H](C[C@@]2(CCCO2)O3)O1`: the growth in the test on NCI-H23 lung was 103%; in the test with NCI-H226 lung, 110%; with NCI-H322M lung it was 121%; in the test with HOP-62 NSCLC it was 93.6%; in the test with NCI-H460 lung, 121%; with HOP-92 NSCLC, 4.89% (active). The growth in the test on NCI-H522 lung is 89.7%; in the test on A549/ATCC NSCLC it was 105%; in the test on 786-0 renal, 103%; in the test with COLO 205 colon it was 112%.

Consider `CC1CCN(C(=O)CSc2nc3sc4c(c3c(=O)[nH]2)CCCC4)CC1`, for which the growth with NCI-H23 lung is 113%; in the test with NCI-H226 lung, 100%; in the test with NCI-H322M lung, 104%; in the test with HOP-62 NSCLC, 103%; with NCI-H460 lung, 120%; in the test on HOP-92 NSCLC it was 88.2%. In addition, the growth with NCI-H522 lung is 89.9%; in the test on A549/ATCC NSCLC, 106%; in the test with 786-0 renal, 110%; in the test with COLO 205 colon, 112%.

Consider `COc1ccc(/C=C/c2nc(N3CCOCC3)c3nc(Cl)c(Cl)cc3n2)cc1OC`, for which the growth was 99.7% in the test on NCI-H23 lung; 102% with NCI-H226 lung; 145% in the test on NCI-H322M lung; 115% in the test with HOP-62 NSCLC; 106% in the test with NCI-H460 lung; 105% in the test on HOP-92 NSCLC. The growth is 83.1% with NCI-H522 lung, 96.5% in the test on A549/ATCC NSCLC, 99.8% with 786-0 renal and 105% in the test with COLO 205 colon.

As for `NCCSC(c1ccccc1)(c1ccccc1)c1ccccc1`, the growth is 25.1% with NCI-H23 lung; 68.6% with NCI-H226 lung; 29.5% in the test with NCI-H322M lung; 40.8% in the test on HOP-62 NSCLC; 7.06% (active) in the test with NCI-H460 lung; -2.14% (active) in the test with HOP-92 NSCLC. Also, the growth is -20.7% (active) in the test with NCI-H522 lung, 19.9% in the test on A549/ATCC NSCLC, 37.9% in the test on 786-0 renal and -42.8% (active) in the test on COLO 205 colon.

Regarding `c1ccc([P+](CCC[P+](c2ccccc2)(c2ccccc2)c2ccccc2)(c2ccccc2)c2ccccc2)cc1`, the growth is 89% with NCI-H23 lung; 101% in the test on NCI-H226 lung; 79.5% in the test with NCI-H322M lung; 75.3% in the test on HOP-62 NSCLC; 77.6% with NCI-H460 lung; 20.1% in the test on HOP-92 NSCLC. Besides, the growth with NCI-H522 lung is 43.1%; in the test with A549/ATCC NSCLC, 86.9%; in the test on 786-0 renal, 92.5%; in the test on COLO 205 colon, 45.4%.

Consider `CC(C)CCN(CCCNc1c2c(nc3ccccc13)CCCC2)CCC(C)C`, for which the growth with NCI-H23 lung is 84.1%; in the test with NCI-H226 lung, 102%; with NCI-H322M lung it was 81.7%; in the test with HOP-62 NSCLC, 102%; with NCI-H460 lung it was 91%; in the test on HOP-92 NSCLC, 42.4%. The growth with NCI-H522 lung is 103%; in the test on A549/ATCC NSCLC it was 94.1%; in the test with 786-0 renal it was 77.6%; in the test on COLO 205 colon it was 61.7%.

Regarding `COc1cccc(-n2cc(-c3nc(Cl)c4ccccc4n3)nn2)c1`, the growth with NCI-H23 lung is 100%; in the test on NCI-H226 lung, 111%; in the test on NCI-H322M lung it was 102%; with HOP-62 NSCLC, 125%; in the test on NCI-H460 lung, 107%; in the test with HOP-92 NSCLC, 101%. The growth was 83.2% with NCI-H522 lung, 92.7% in the test on A549/ATCC NSCLC, 97.8% in the test with 786-0 renal and 98.8% in the test with COLO 205 colon.

Regarding `O=C(N/N=C/c1c(Cl)cccc1Cl)c1ccccc1Nc1ccnc(C(F)(F)F)c1`, the growth in the test on NCI-H23 lung was 46%; with NCI-H226 lung, 65.2%; in the test on NCI-H322M lung it was 58.6%; in the test with HOP-62 NSCLC it was 67.2%; in the test with NCI-H460 lung, 36.1%; in the test with HOP-92 NSCLC it was 71.5%. For the same molecule, the growth is 52.6% in the test on NCI-H522 lung, 49.2% in the test on A549/ATCC NSCLC, 75% in the test on 786-0 renal and 94.7% in the test on COLO 205 colon.

Consider `O=C(Cc1n[nH]c(=O)c2ccccc12)OCc1c(Cl)cccc1Cl`, for which the growth in the test with NCI-H23 lung is 103%; in the test with NCI-H226 lung, 77.5%; in the test on NCI-H322M lung, 107%; in the test with HOP-62 NSCLC, 69.1%; in the test on NCI-H460 lung it was 26.3%; with HOP-92 NSCLC, 88.2%. Further, the growth was 98.9% in the test with NCI-H522 lung, 96.4% in the test on A549/ATCC NSCLC, 81.6% in the test with 786-0 renal and 112% with COLO 205 colon.

Turning to `COc1cccc(C2CC(=O)Nc3c2c(C)nn3-c2nc3ccccc3[nH]2)c1OC` (stereo not given), the growth in the test with NCI-H23 lung was 50.5%; with NCI-H226 lung, 55.1%; in the test with NCI-H322M lung it was 60%; in the test with HOP-62 NSCLC, 57.4%; with NCI-H460 lung, 50.2%; in the test with HOP-92 NSCLC it was 85.4%. Moreover, the growth in the test on NCI-H522 lung is 87.8%; in the test with A549/ATCC NSCLC it was 34.4%; in the test with 786-0 renal, 91.7%; with COLO 205 colon, 98.1%.

For the molecule `Cc1ccc(S(=O)(=O)NCCCNc2nccc(-c3c(-c4ccccc4)nc4sccn34)n2)cc1`, the growth was 76.2% in the test on NCI-H23 lung; 49.4% in the test with NCI-H226 lung; 78.4% with NCI-H322M lung; 124% with HOP-62 NSCLC; 52% in the test on NCI-H460 lung; 93.8% with HOP-92 NSCLC. In addition, the growth with NCI-H522 lung is 54.1%; in the test with A549/ATCC NSCLC, 58.4%; in the test on 786-0 renal it was 38.7%; with COLO 205 colon, 46.6%.
